PKM2 act = qHTS Assay for Activators of Human Muscle isoform 2 Pyruvate Kinase; 260,000 tested, 0.34% active; Potency, µM (top dose mostly 57.5 µM), without a hit: top-dose activation, hits mostly activators; AID 1631, 2009; Pyruvate kinase PKM (Homo sapiens), P14618; purified PKM2, Kinase-Glo ATP luminescence, activation; response scale: 0% is enzyme alone, no compound; also: potency is read from the fitted curve at half-maximal effect; % is scaled to controls: 0 for no effect and ±100 for the full control effect; nearly all actives have a fitted effect of over 55% in size
Target sequence (P14618 whole entry, looked up, canonical isoform): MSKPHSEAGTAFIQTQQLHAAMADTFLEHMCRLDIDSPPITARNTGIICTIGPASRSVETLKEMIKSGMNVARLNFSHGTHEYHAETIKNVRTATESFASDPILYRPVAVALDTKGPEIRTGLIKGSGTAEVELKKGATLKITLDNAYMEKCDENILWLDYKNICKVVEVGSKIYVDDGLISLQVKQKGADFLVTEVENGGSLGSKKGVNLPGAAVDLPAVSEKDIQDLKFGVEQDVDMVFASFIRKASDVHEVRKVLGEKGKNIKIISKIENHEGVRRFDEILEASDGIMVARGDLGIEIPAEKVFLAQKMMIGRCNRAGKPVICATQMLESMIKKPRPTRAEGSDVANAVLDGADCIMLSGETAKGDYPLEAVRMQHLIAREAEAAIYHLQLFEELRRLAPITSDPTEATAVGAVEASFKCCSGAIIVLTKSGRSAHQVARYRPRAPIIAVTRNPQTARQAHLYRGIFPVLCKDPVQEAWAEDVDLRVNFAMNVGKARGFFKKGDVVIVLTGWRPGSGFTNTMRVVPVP
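Kinase-Glo luminescence reports ATP generated from ADP (0.1 mM) and PEP (0.5 mM) by purified hPK-M2 after 1 h at room temperature, pH 7.2 imidazole buffer; intermediate enzyme activity allows detecting inhibitors and activators.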
Mito fusion yeast = qHTS Assay for Small Molecule Inhibitors of Mitochondrial Division or Activators of Mitochondrial Fusion; Potency, µM (top dose mostly 46.1 µM), inactives show top-dose growth rescue (activation), usual class: activators; 320,000 tested, 0.23% active; S. cerevisiae fusion-defective mutant growth rescue, CellTiterGlo 48 h; also: potency is read from the fitted curve at half-maximal effect; % of control where 0% means no effect; nearly all actives have a fitted effect of over 45% in size
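Yeast fusion mutant, YPEG (non-fermentable carbon), compound, 48 h at 37C non-permissive; CellTiterGlo added, 10 min RT, luminescence read. Rescued growth = division inhibition.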
GLS inh = qHTS for Inhibitors of Glutaminase (GLS); Glutaminase kidney isoform, mitochondrial (Homo sapiens), O94925; GLS enzymatic activity, qHTS titration; Potency, µM (highest dose often 45.5 µM), for the others: top-dose activity change, negative = inhibition, usual class: inhibitors; 410,000 tested, 0.21% active; AID 624170, 2012; also: potency is read from the fitted curve at half-maximal effect; % is scaled to controls: 0 for no effect and ±100 for the full control effect
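Assay buffer: 45 mM KH2PO4 pH 8.2, 0.02% Tween-20. hKGA acts on L-glutamine (1 mM solution added); product glutamate is reported by an oxidase/peroxidase Amplex Red coupling, with fluorescence taken at baseline and 30 min.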
VDR inh = Inhibitors of the vitamin D receptor (VDR): qHTS | Vitamin D3 receptor (Homo sapiens), P11473 | VDR-SRC2-3 peptide fluorescence polarization, 2 h | Potency, µM, inactives show max response, negative = inhibition, actives largely listed as inhibitors | 400,000 tested, 0.93% active; also: potency is read from the fitted curve at half-maximal effect; % is scaled to controls: 0 for no effect and ±100 for the full control effect
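Compounds are added to VDR with labelled SRC2-3 coactivator peptide and held 2 h at room temperature. Inhibition of the VDR–peptide interaction is then read as a change in fluorescence polarization.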
PLK1 PBD inh = qHTS for Inhibitors of PLK1-PDB (polo-like kinase 1 - polo-box domain): Primary Screen; Plk1 PBD binding of FITC phosphopeptide, fluorescence polarization; Serine/threonine-protein kinase PLK1 (Homo sapiens), P53350; AID 720504, 2013; Potency, µM, without a hit: max response, negative = inhibition, hits mostly inhibitors; 360,000 tested, 2.8% active; also: potency is read from the fitted curve at half-maximal effect; series mostly up to about 57 µM; % is scaled to controls: 0 for no effect and ±100 for the full control effect; nearly all actives have a fitted effect of over 65% in size
KAT2A inh = qHTS Assay for Inhibitors of GCN5L2 | Histone acetyltransferase KAT2A (Homo sapiens), Q92830 | Potency, µM (top dose mostly 58.9 µM), without a hit: at the highest dose activity change, negative = inhibition, most hits filed as inhibitors | 390,000 tested, 0.21% active | GCN5L2 HAT assay, ThioGlo1 CoA-SH fluorescence; also: potency is read from the fitted curve at half-maximal effect; % is scaled to controls: 0 for no effect and ±100 for the full control effect
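GCN5L2 (20nM final) in 50mM HEPES, 0.1mM EDTA pH 7.5, 0.01% Tween-20 was preincubated 15 min at room temperature with compound, then given ThioGlo1 (50uM), H3(1-25) peptide (75uM) and acetyl-CoA (70uM); CoA-thiol fluorescence (Ex340/Em540) was read at 0 and 20 min.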
HeLa tox = Secondary assay for Activators of Human Pyruvate Kinase M2 isoform - Cell Titer Glo cytotoxicity assay; shares compounds with PKM2 act; HeLa viability, CellTiter-Glo ATP luminescence, 24 h; 230 tested, under 10 active; activity change, negative = cytotoxicity, % at 57.5 µM; AID 1898, 2009; also: % of control where 0% means no effect
Active calls of the source: *; ? = inconclusive; / = no result given; [ ] = dose if it differs, or a comment. The list is not random: actives were taken first. Their share in the collection is about 3.4%. Calls follow the shape of the dose curve; as a rule, active = well fitted curve in the direction sought with a large enough effect; inconclusive = small, poorly fitted or top-dose-only effect, or another doubt; inactive = no such curve, though single readings can be large; an effect the other way counts as inactive or inconclusive.

SMILES	PKM2 act	Mito fusion yeast	GLS inh	VDR inh	PLK1 PBD inh	KAT2A inh	HeLa tox
Cc1ccc(C)n1-c1ccc(C(=O)NCc2ccncc2)cc1	-3.2%	-3.6%	-15.5%	11.8%	-27.1%	-2.6%	/
NC(=S)N=Nc1c(O)[nH]c2ccc(F)cc12	-3.9%	-1.2%	-5.4%	1.3%	0.1%	-3.7%	/
CCOc1ccc(-c2ccc(NS(=O)(=O)c3ccc(C)cc3)cc2)nn1	/	/	-3.1%	13.6%	/	-4.9%	/
CS(=O)(=O)Nc1ccc(C2=NN(C(=O)c3ccco3)C(c3ccccc3F)C2)cc1 (stereo not given)	3.16µM*	8.3%	15.6%	-14.8%	-9.6%	-18.8%	0.0
CCOc1ccc(C(=O)OCC(=O)Nc2ccc3c(c2)OCCO3)cc1OC	/	-0.1%	-9.3%	6.8%	-0.4%	-0.5%	/
Cn1c2ccsc2c2ncn(Cc3ccccc3F)c(=O)c21	/	6.5%	-2.5%	-2.1%	/	?	?
Cc1ccccc1-n1nnnc1SCc1cc(=O)n2ccsc2n1	0.794µM*	5.5%	-1.2%	-6.0%	-5.1%	1.1%	-20.4
CCOc1ccc(S(=O)(=O)Nc2ccc3c(c2)N(C(C)=O)CCC3)cc1	/	/	9.3%	1.7%	/	16.9%	/
Cc1cc(=O)[nH]c2ccc(S(=O)(=O)Nc3ccc(O)cc3)cc12	2.24µM*	5.6%	38.3%	4.0%	-6.8%	2.2%	-5.9
O=C(CSc1ccccc1)N1CCN(S(=O)(=O)c2ccccc2F)CC1	3.16µM*	0.2%	4.0%	17.0%	?	-18.8%	0.1
Cc1cccc(NS(=O)(=O)c2cc3c(cc2C)NC(=O)CO3)c1	0.708µM*	0.5%	0.5%	-4.5%	-13.9%	?	-15.3
Cc1ccc(-n2[nH]c(C)c(C=Nc3cc(C)ccn3)c2=O)cc1	-44.2%	-7.6%	-11.2%	-0.4%	-13.6%	-5.2%	/
CNC(=O)NC(=O)CSc1ncc(C(F)(F)F)cc1Cl	0.398µM*	-0.6%	10.2%	-9.2%	5.4%	-1.7%	-0.2
Cc1cc2c(s1)c1cnn(Cc3ccc(C(F)(F)F)cc3)c(=O)c1n2C	/	/	/	/	/	/	6.6
O=C(O)c1cc(-c2ccco2)nn1-c1cccc(Cl)c1	25.1µM*	0.6%	22.2%	-18.8%	?	?	-1.1
COC(=O)c1ccc(N)cc1O	0.4%	-4.4%	6.1%	2.5%	-13.0%	-5.6%	/
O=S(=O)(c1ccc2c(c1)OCCO2)N1CCN(S(=O)(=O)c2ccc(F)cc2F)CC1	/	/	/	/	/	/	0.0
O=c1c(Cl)cc(Cl)nn1-c1ccccc1	-4.2%	-1.5%	2.4%	5.5%	-4.0%	-4.6%	/
COc1cc(C2C3=C(CCCC3=O)Nc3c2c(C)nn3-c2cccc(C)c2)cc(OC)c1O (stereo not given)	7.08µM*	?	-2.5%	1.8%	3.7%	-13.4%	?
O=C(O)c1sccc1Oc1ccc(F)cc1[N+](=O)[O-]	-6.1%	-1.6%	2.4%	2.6%	-11.6%	-3.2%	/
CC(C)CCN(Cc1ccco1)S(=O)(=O)c1ccc(-c2ccc(=O)[nH]n2)s1	/	?	3.6%	-10.0%	-14.5%	-4.5%	/
O=c1c2ccc(Cl)cc2[nH]c(=S)n1Cc1cccnc1	3.16µM*	-2.6%	2.1%	-1.0%	-4.9%	14.9%	2.6
O=S(=O)(c1ccc2c(c1)OCCO2)N1CCN(S(=O)(=O)c2cc(F)c(F)cc2F)CC1	/	/	/	/	/	/	-5.0
Cc1cc2c(cc1S(=O)(=O)C(C)CC(=O)NC1CCC(C)CC1)OCC(=O)N2 (stereo not given)	/	/	-0.5%	0.0%	/	-7.9%	/
CN(C)/N=C/c1ccc([N+](=O)[O-])cc1[N+](=O)[O-]	-6.4%	6.5%	-7.7%	-13.8%	-17.0%	-4.2%	/
SMILES	PKM2 act	Mito fusion yeast	GLS inh	VDR inh	PLK1 PBD inh	KAT2A inh	HeLa tox
CC(C)c1ccc(S(=O)(=O)c2cc3cc(Br)ccc3oc2=O)cc1	0.562µM*	-1.1%	7.8%	0.8%	-5.4%	-13.4%	-12.3
CCn1c(N)c(C(=O)NCc2ccco2)sc1=S	3.55µM*	-1.3%	8.1%	-28.3%	23.8µM*	?	-25.5
COc1ccc(Cn2ncc3c4sc(C)cc4n(C)c3c2=O)cc1F	/	/	/	/	/	/	11.5
Cn1c2ccccc2c2nnc(SC3CCOC3=O)nc21 (stereo not given)	14.1µM*	0.3%	0.5%	-10.5%	3.4%	-5.0%	1.5
CC(=O)c1cc2c(s1)c1cnn(Cc3ccccc3F)c(=O)c1n2C	/	/	/	/	/	/	-0.7
CCc1nnc(NC(=O)CSc2nnc3c4ccccc4n(C)c3n2)s1	1.41µM*	-5.4%	6.6%	1.9%	-7.9%	?	-2.0
Cc1cc(C)n2nc(SCc3cc(=O)oc4ccc5ccccc5c34)nc2n1	2.82µM*	1.5%	1.1%	-0.8%	-13.7%	2.8%	0.0
COC(=O)c1ccc(C2C(C(=O)c3cc4ccccc4o3)=C(O)C(=O)N2c2cc(C)on2)cc1 (stereo not given)	/	-0.5%	0.0%	-13.2%	?	-10.8%	/
Cc1cc2c(s1)c1cnn(Cc3cc(C(F)(F)F)cc(Cl)c3F)c(=O)c1n2C	/	/	/	/	/	/	13.6
COc1ccc(Cn2ncc3c4sc(C)cc4n(C)c3c2=O)cc1	/	/	/	/	/	/	2.6
c1ccc2c(SCc3cn4ccccc4n3)nncc2c1	4.47µM*	18.5%	0.6%	1.5%	-6.3%	5.2%	-13.5
COc1ccc2[nH]c(=O)c(-c3noc(-c4ccccc4)n3)cc2c1	11.2µM*	0.9%	-22.3%	-1.0%	-7.7%	-56.6%	-26.6
CC1=C(C(=O)Nc2ccc(Cl)cc2)C(c2cccs2)n2nc(SCc3cccc(C)c3)nc2N1 (stereo not given)	/	/	5.6%	-4.8%	/	-3.1%	/
O=C(NCc1ccc2c(c1)OCO2)c1cc2c(s1)CSC2	16.7%	0.6%	19.1%	-12.6%	-26.9%	-5.1%	/
COc1ccc(C2CC(c3ccccc3)Oc3ccc(OC)cc32)cc1 (stereo not given)	/	/	/	-25.9%	/	/	/
OC[C@@H]1CN(Cc2ccc3c(c2)OCO3)C[C@H](n2cnc3c(N4CCOCC4)ncnc32)O1	/	/	-1.0%	/	2.3%	/	/
Cc1cc2c(s1)c1cnn(Cc3ccc(C(C)C)cc3)c(=O)c1n2C	/	/	/	/	/	/	-7.3
Cc1ccc(S(=O)(=O)N2[C@@H](c3cccc(Cl)c3)C(C(=O)O)=CC[C@H]2c2cccc(C)c2)cc1	/	3.5%	33.7%	-25.4%	?	?	/

Bioassay records from PubChem BioAssay.
